# Measurements taken from PubChem BioAssay.
# Assay: calcein-AM signal in unstimulated myeloma cells – cell-based, calcein-AM fluorescence, 48 h, PK04 Diversity Set, profiling panel (AID 1166);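 also: cells grown under basal conditions without added stimulus; test concentration not given here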
# Details: RPMI8226 myeloma viability, higher = more signal
row,Structure (SMILES),z-score
1,CCCC[C@@H]1C[C@H]1[C@@H](NC(=O)c1cccnc1)c1ccc(-c2ccccc2)cc1,-2.21
2,O=C1O[C@@H](c2ccccc2)[C@@H](c2ccccc2)N2[C@@H](c3ccc(O)cc3)[C@]3(C(=O)Nc4ccc(C#CCCO)cc43)[C@@H](C(=O)Nc3nc4ccccc4s3)[C@H]12,-2.65
3,O=C(O)[C@]1(Cc2ccccc2)N=C(c2ccc(OCCCO)cc2)O[C@@H]1c1ccccc1,0.261
4,Cc1ccc(S[C@]2(C(=O)NCc3ccccc3)CC(=O)N(C(C)C)[C@@H]2c2ccc(CO)cc2I)cc1,-3.15
5,Cc1ccc(C(C)CC(O)C2C=CC3C(=O)N(c4ccccc4)C(=O)C3N2Nc2ccc(C(C)C)cc2)o1 (stereo not drawn),-1.19
6,C=CC[C@]12N=C(c3ccc(OCCCO)cc3)O[C@H]1c1ccccc1N(C)C2=O,-3.83
7,C=C(COC)/C(=C/C[C@@H](OC(=O)c1ccncc1)c1ccc(CO)o1)c1cnc2ccccc2c1,0.575
8,O=C1NC(=O)C2C1C=CC(C(O)c1cc(C(F)(F)F)cc(C(F)(F)F)c1)N2Nc1ccc(Cl)cc1Cl (stereo not drawn),-3.56
